The values that follow come from paper PMC5700166.

Common to all, as to experiment: protein-binding microarray (PBM); PBM: ~300 nM protein, 6 mM HEPES pH 7.8, 80 mM KCl, 0.5 mM EDTA, 0.5 mM EGTA, 6% glycerol, 35 ng/ul poly-dIdC, 1% milk, 1 h, room temperature; Ap Aiptasia and Nv Nematostella (sea anemones) / Co Capsaspora / Aq Amphimedon (sponge) / Dm Drosophila / Hu human; RHD is the Rel homology domain; high values mean tight binding
Settings in all cases: dsDNA, one strand shown

One experiment concerns the target T1, GST-Ap-NF-kB RHD (Exaiptasia pallida (Aiptasia), UniProt A0A913YAJ5 2-422).
T1 sequence: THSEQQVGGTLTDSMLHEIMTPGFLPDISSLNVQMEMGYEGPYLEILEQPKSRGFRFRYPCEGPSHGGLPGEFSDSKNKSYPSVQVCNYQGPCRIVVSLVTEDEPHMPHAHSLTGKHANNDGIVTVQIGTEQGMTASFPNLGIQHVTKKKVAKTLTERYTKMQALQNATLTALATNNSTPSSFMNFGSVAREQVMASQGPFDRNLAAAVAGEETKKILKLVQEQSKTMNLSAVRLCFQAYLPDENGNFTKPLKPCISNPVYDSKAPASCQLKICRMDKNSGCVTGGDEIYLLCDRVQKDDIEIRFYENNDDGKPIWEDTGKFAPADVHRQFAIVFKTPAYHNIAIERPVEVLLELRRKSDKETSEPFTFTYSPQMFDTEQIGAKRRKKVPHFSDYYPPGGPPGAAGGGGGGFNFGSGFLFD

The target in experiment [1] is T2, GST-Nv-NF-kB (Cys allele) (Nematostella vectensis, UniProt E5G601 2-411).
T2 sequence: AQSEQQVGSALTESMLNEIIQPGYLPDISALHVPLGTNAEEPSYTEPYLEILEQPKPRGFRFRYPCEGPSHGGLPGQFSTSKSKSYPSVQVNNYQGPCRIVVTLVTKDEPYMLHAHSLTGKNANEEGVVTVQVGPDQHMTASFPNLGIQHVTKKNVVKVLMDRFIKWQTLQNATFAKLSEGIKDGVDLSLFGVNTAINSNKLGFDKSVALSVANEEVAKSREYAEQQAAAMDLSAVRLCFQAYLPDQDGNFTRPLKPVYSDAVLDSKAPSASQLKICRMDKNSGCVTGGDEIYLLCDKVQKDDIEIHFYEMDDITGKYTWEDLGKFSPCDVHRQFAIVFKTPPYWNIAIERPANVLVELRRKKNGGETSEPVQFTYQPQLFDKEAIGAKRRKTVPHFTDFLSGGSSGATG

Experiment [2] addresses T3, GST-Nv-NF-kB (Ser allele) (Nematostella vectensis, UniProt A7UNT2 2-411).
T3 sequence: T2 sequence with Q21R, C66S, S207N, E215Q, V217A, E225K, A268E, D399E

A further experiment deals with T4, GST-Co-NF-kB (Capsaspora owczarzaki, UniProt F1ARL5 200-546).
T4 sequence: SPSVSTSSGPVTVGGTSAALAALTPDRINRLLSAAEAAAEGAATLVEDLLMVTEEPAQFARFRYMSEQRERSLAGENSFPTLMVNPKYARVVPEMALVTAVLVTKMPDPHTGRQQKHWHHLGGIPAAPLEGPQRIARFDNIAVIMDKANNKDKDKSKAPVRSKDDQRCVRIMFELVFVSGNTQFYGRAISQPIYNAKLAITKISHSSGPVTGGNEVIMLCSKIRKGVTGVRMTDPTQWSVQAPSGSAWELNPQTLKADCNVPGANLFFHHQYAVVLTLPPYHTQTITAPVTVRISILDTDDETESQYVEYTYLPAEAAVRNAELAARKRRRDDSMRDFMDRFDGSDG

The target in a further experiment is T5, GST-Dm-Relish (Drosophila melanogaster, UniProt Q94527 99-473).
T5 sequence: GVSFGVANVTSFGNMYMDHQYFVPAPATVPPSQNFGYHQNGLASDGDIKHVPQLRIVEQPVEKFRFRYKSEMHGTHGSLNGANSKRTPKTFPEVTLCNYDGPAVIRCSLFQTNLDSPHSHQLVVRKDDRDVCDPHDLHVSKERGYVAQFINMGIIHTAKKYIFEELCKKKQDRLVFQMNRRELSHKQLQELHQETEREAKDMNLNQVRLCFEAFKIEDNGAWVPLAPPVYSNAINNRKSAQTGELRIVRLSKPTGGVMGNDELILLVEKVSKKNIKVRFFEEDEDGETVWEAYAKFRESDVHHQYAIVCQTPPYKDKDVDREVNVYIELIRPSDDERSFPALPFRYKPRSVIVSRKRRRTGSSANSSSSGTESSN

The target in another experiment is T6, GST-Aq-NF-kB (Amphimedon queenslandica, UniProt A9Y5G7 2-389).
T6 sequence: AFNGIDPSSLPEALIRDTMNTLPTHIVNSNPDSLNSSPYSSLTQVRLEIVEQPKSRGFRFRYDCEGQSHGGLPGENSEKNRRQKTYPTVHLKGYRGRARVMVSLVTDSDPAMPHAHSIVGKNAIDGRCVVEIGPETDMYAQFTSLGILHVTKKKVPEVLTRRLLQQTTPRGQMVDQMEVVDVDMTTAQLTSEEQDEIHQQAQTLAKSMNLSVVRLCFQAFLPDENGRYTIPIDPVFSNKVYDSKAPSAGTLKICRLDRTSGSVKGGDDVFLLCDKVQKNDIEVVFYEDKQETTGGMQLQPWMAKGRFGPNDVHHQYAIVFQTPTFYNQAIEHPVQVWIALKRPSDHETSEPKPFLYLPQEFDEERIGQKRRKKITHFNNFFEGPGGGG

Changes are numbered by the printed parent chain.

In the case of “CCGATTAACATCAACATTTTCCCTGATGTTAATCGGGTCTTGATTCGCTTGACGCTGCTG”, the binding signal stood at 3.52 z-score in the experiment with GST-Ap-NF-kB RHD; 5.79 z-score in experiment [1]; 8.32 z-score in experiment [2]; 4.91 z-score with GST-Co-NF-kB; 1.62 z-score with GST-Dm-Relish; 3.41 z-score with GST-Aq-NF-kB.
“CCGATTAACATCAAGCCCCCCCATGATGTTAATCGGGTCTTGATTCGCTTGACGCTGCTG”: the binding signal in the experiment with GST-Ap-NF-kB RHD is 4.83 z-score; in experiment [1], 3.07 z-score; in experiment [2], 3.1 z-score; with GST-Co-NF-kB, 3.51 z-score; in the experiment with GST-Dm-Relish it was 3.97 z-score; in the experiment with GST-Aq-NF-kB, 3.85 z-score.
With “CCGATTAACATCATGATGGGAAATGATGTTAATCGGGTCTTGATTCGCTTGACGCTGCTG”, the binding signal is 1.17 z-score in the experiment with GST-Ap-NF-kB RHD, 2.84 z-score in experiment [1], 1.71 z-score in the experiment with GST-Co-NF-kB and 1.64 z-score with GST-Aq-NF-kB.
“CCGATTAACATCAATAGTTCCCCTGATGTTAATCGGGTCTTGATTCGCTTGACGCTGCTG”: the binding signal stood at 6.43 z-score with GST-Ap-NF-kB RHD; 6.96 z-score in experiment [1]; 8.51 z-score in experiment [2]; 7.79 z-score with GST-Co-NF-kB; 6.77 z-score with GST-Dm-Relish; 5.01 z-score in the experiment with GST-Aq-NF-kB.
Consider “CCGATTAACATCAACCTCCCCCCTGATGTTAATCGGGTCTTGATTCGCTTGACGCTGCTG”, for which the binding signal with GST-Ap-NF-kB RHD was 5.79 z-score; in experiment [1], 3.9 z-score; in experiment [2] it was 3.61 z-score; in the experiment with GST-Co-NF-kB, 6.38 z-score; in the experiment with GST-Dm-Relish it was 4.38 z-score; in the experiment with GST-Aq-NF-kB, 4.25 z-score.
On to “CCGATTAACATCACGAAATTCCCTGATGTTAATCGGGTCTTGATTCGCTTGACGCTGCTG”, for which the binding signal in the experiment with GST-Ap-NF-kB RHD is 4.84 z-score; in experiment [1], 6.78 z-score; in experiment [2], 7.28 z-score; in the experiment with GST-Co-NF-kB it was 4.17 z-score; with GST-Dm-Relish, 4.59 z-score; in the experiment with GST-Aq-NF-kB, 5.74 z-score.
“CCGATTAACATCAGCCCCCCCCCTGATGTTAATCGGGTCTTGATTCGCTTGACGCTGCTG”: the binding signal in the experiment with GST-Ap-NF-kB RHD is 4.45 z-score; in experiment [1] it was 5.13 z-score; in experiment [2], 3.95 z-score; with GST-Co-NF-kB it was 5.44 z-score; with GST-Dm-Relish, 4.51 z-score; in the experiment with GST-Aq-NF-kB, 5.11 z-score.
In the case of “CCGATTAACATCAGGGAAAGGGATGATGTTAATCGGGTCTTGATTCGCTTGACGCTGCTG”, the binding signal with GST-Ap-NF-kB RHD came out at 2.49 z-score; in experiment [1], 3.29 z-score; with GST-Co-NF-kB it was 2.1 z-score; with GST-Aq-NF-kB, 2.84 z-score.
As for “CCGATTAACATCAGGGGAGTGTATGATGTTAATCGGGTCTTGATTCGCTTGACGCTGCTG”, the binding signal with GST-Ap-NF-kB RHD is 3.6 z-score; in experiment [1], 3.38 z-score; with GST-Co-NF-kB, 3.2 z-score; with GST-Aq-NF-kB, 2.89 z-score.
For the sequence “CCGATTAACATCAATAAAGTCCCTGATGTTAATCGGGTCTTGATTCGCTTGACGCTGCTG”, the binding signal was 5.45 z-score with GST-Ap-NF-kB RHD; 7.06 z-score in experiment [1]; 7.32 z-score in experiment [2]; 6.49 z-score with GST-Dm-Relish; 5.67 z-score with GST-Aq-NF-kB.
“CCGATTAACATCAGGGGATAATATGATGTTAATCGGGTCTTGATTCGCTTGACGCTGCTG”: the binding signal in the experiment with GST-Ap-NF-kB RHD is 5.41 z-score; in experiment [1], 5.47 z-score; in experiment [2], 7.02 z-score; with GST-Co-NF-kB, 5.65 z-score; in the experiment with GST-Dm-Relish, 2.58 z-score; with GST-Aq-NF-kB it was 4.59 z-score.
With “CCGATTAACATCAAAGTTTTCCCTGATGTTAATCGGGTCTTGATTCGCTTGACGCTGCTG”, the binding signal was 4.37 z-score in the experiment with GST-Ap-NF-kB RHD; 6.15 z-score in experiment [1]; 7.61 z-score in experiment [2]; 6.07 z-score with GST-Co-NF-kB; 2.47 z-score with GST-Dm-Relish; 4.93 z-score in the experiment with GST-Aq-NF-kB.
Take “CCGATTAACATCAGAATCTCCCATGATGTTAATCGGGTCTTGATTCGCTTGACGCTGCTG”: the binding signal with GST-Ap-NF-kB RHD amounted to 1.74 z-score; in experiment [1] it was 2.74 z-score; with GST-Co-NF-kB, 1.64 z-score; in the experiment with GST-Aq-NF-kB, 2.73 z-score.
For “CCGATTAACATCAGTATTCCCCATGATGTTAATCGGGTCTTGATTCGCTTGACGCTGCTG”, the binding signal with GST-Ap-NF-kB RHD is 6.37 z-score; in experiment [1], 7.73 z-score; in experiment [2] it was 6.79 z-score; in the experiment with GST-Co-NF-kB, 7.15 z-score; in the experiment with GST-Dm-Relish it was 4.54 z-score; in the experiment with GST-Aq-NF-kB it was 5.32 z-score.
Take “CCGATTAACATCAATAAATTCCCTGATGTTAATCGGGTCTTGATTCGCTTGACGCTGCTG”: the binding signal was 4.18 z-score in the experiment with GST-Ap-NF-kB RHD; 7.04 z-score in experiment [1]; 7.28 z-score in experiment [2]; 4.25 z-score with GST-Co-NF-kB; 5.85 z-score with GST-Dm-Relish; 5.34 z-score in the experiment with GST-Aq-NF-kB.
For the sequence “CCGATTAACATCAGGGAATCAGATGATGTTAATCGGGTCTTGATTCGCTTGACGCTGCTG”, the binding signal came out at 1.26 z-score with GST-Ap-NF-kB RHD, 1.61 z-score in experiment [1], 1.68 z-score in the experiment with GST-Co-NF-kB and 1.84 z-score with GST-Aq-NF-kB.
As to “CCGATTAACATCAGGGGTAGGTTTGATGTTAATCGGGTCTTGATTCGCTTGACGCTGCTG”, the binding signal with GST-Ap-NF-kB RHD turned out to be 2.16 z-score; in experiment [1], 1.65 z-score; with GST-Co-NF-kB, 3.22 z-score; in the experiment with GST-Aq-NF-kB, 2.1 z-score.
Take “CCGATTAACATCAAAAAATTACCTGATGTTAATCGGGTCTTGATTCGCTTGACGCTGCTG”: the binding signal stood at 2.19 z-score with GST-Ap-NF-kB RHD; 4.07 z-score in experiment [1]; 6.92 z-score in experiment [2]; 6.23 z-score with GST-Dm-Relish; 3.3 z-score with GST-Aq-NF-kB.
Regarding “CCGATTAACATCAACCCCCCCCATGATGTTAATCGGGTCTTGATTCGCTTGACGCTGCTG”, the binding signal is 5.53 z-score with GST-Ap-NF-kB RHD; 4.32 z-score in experiment [1]; 3.55 z-score in experiment [2]; 4.94 z-score in the experiment with GST-Co-NF-kB; 5.75 z-score in the experiment with GST-Dm-Relish; 4.01 z-score with GST-Aq-NF-kB.
